NS1 function inh – inhibitors of influenza NS1 protein function | Potency, µM (doses to about 46.1 µM) | 0.4% of 270,000 active | AID 2326; further: actives are rising curves; nearly all actives have a fitted effect of over 50% in size
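Growth recovery, yeast-based: influenza A NS1 expressed in S. cerevisiae causes slow growth, and suppressors are detected by OD600. The parent strain without NS1 is used as positive control.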
SARS PLP yeast – blocks SARS-CoV papain-like protease in a yeast assay | S. cerevisiae expressing SARS-CoV PLpro, growth rescue | 0.19% of 330,000 active | Potency, µM (top dose mostly 32.9 µM), hits mostly activators | AID 485353; further: nearly all actives have a fitted effect of over 55% in size
Shiga toxin inh – inhibitors of Shiga toxin in Vero cells; Vero cells, Shiga toxin protein synthesis inhibition reporter; inhibition, % at 38.7 µM; 9.2% of 290,000 active; in the data active means inhibition mostly above about 28%, no sharp cut-off; inactive means mostly below about 43%
Cycloheximide cs – counter-screen for Shiga toxin inhibitors: cycloheximide protein synthesis inhibition | 12% of 300,000 active | max response, % | cell reporter, cycloheximide protein synthesis inhibition counterscreen; in the data active means max response mostly above about 13%, no sharp cut-off; inactive means mostly below about 14%; further: read at 38.3 µM for the half of the compounds with a filed dose
A number is an active result; i = inactive; ? = inconclusive; nt = no result given. An excerpt weighted towards active compounds, which were near 12% of everything screened. Unless noted, the call rests on the fitted dose curve.

SMILES | NS1 function inh | SARS PLP yeast | Shiga toxin inh | Cycloheximide cs
O=C(N/N=C/c1ccccc1F)c1ccccc1OCc1ccccc1 | i | i | 74.5 | 20.2
c1ccc(CCNc2ncnc3sccc23)nc1 | i | i | 73 | 35
Cc1ccc(-c2nc(NCc3cccnc3)c3ccccc3n2)cc1 | i | i | i | 14
COc1ccc(OCC(=O)N2c3ccccc3CCc3ccccc32)cc1 | i | i | i | i
O=C(Nc1ccccc1)c1cc(-c2ccccc2Cl)no1 | i | i | 122 | 47
COc1n[nH]c(C(=O)NCc2ccccc2)c1[N+](=O)[O-] | nt | i | i | i
CCOC(=O)c1cn2nc(Oc3ccc(C#N)cc3)ccc2n1 | i | i | i | i
CCN(CC)c1ccc2cc(-c3nc4ccccc4n3C)c(=O)oc2c1 | i | i | 80.5 | 36.9
CC1CCCC(NC(=O)C2CCCN2S(=O)(=O)c2cccc3nsnc23)C1C (configuration not stated) | i | i | i | i
CN(C)S(=O)(=O)c1ccc2nc(NC(=O)c3cccnc3)sc2c1 | i | nt | 107 | 29
O=C(Nc1ccccn1)c1sc2cc([N+](=O)[O-])ccc2c1Cl | i | i | 59.1 | 20.9
O=C(Nc1cccc(-c2cn3ccccc3n2)c1)c1cccc(Cl)c1 | i | i | i | i
CCOC(=O)C1CCCN(c2ncnc3c2oc2ccccc23)C1 (configuration not stated) | i | i | i | 17.5
C=CCn1c(SCC(=O)Nc2ncc(Cc3ccc(C)c(Cl)c3)s2)nnc1-c1ccncc1 | i | ? | i | i
CC(Oc1ccccc1Br)C(=O)N1CCc2ccccc21 (configuration not stated) | i | i | 79 | 51
COC(=O)c1sccc1NC(=O)Nc1cc(C)cc(C)c1 | i | i | 80 | 47
O=C(CCc1nnc(C2CCCCC2)o1)N1CCN(c2ccccc2F)CC1 | i | i | 89.3 | 70.9
CC1=C(C(=O)Nc2ccc(C)cc2)C(c2cccs2)NC(=S)N1 (configuration not stated) | i | i | i | 19
Cc1cc(C)c(C(=O)/C=C/c2ccc3c(c2)OCO3)c(=O)[nH]1 | i | i | i | i
O=C(NC1CCCCC1)c1cccs1 | i | i | i | 24
CCC(=O)Nc1nc2c(OC)ccc(OC)c2s1 | i | i | i | i
c1ccc(Cc2nn3c(C4COc5ccccc5O4)nnc3s2)cc1 (configuration not stated) | i | i | 72 | 33
Cc1ccc(-c2nc(CSCC(=O)NCc3cccnc3)c(C)o2)cc1 | i | i | i | i
Cc1cc(OCCCn2c(CCNC(=O)C3CCCCC3)nc3ccccc32)ccc1Cl | nt | nt | i | i
CC1CCCC(C)N1/N=C/c1ccc(C(=O)O)cc1 (configuration not stated) | i | i | i | i
SMILES | NS1 function inh | SARS PLP yeast | Shiga toxin inh | Cycloheximide cs
Cc1cc(NCCCN2CCOCC2)n2ncc(-c3ccc(Cl)cc3)c2n1 | i | i | i | 22
NC(=O)c1nc(C(=O)N2CCCCC2)c2ccccc2n1 | nt | i | nt | nt
CCCCSc1nnc2c(n1)[nH]c1ccccc12 | i | i | 128 | 46
COc1cc(CCNc2ccc3nnc(-c4ccccc4)n3n2)cc(OC)c1OC | i | i | i | i
CCOC(=O)N/N=C/c1ccc(N(CC)CC)cc1O | i | i | 62 | 23
N#Cc1nc(-c2ccc(OCc3ccccc3Cl)cc2)oc1NCCCn1ccnc1 | i | i | 26.1 | 15.1
COc1ccc2nc(NC(=O)CCN3C(=S)NC(C)(C)CC3C)sc2c1 (configuration not stated) | i | i | i | i
Cc1cc(C)c2nc(NC(=O)c3ccc(OCC4CCCO4)cc3)sc2c1 (configuration not stated) | i | i | 64.7 | 31.4
COc1ccc(C2C(C(N)=O)=C(C)Nc3ncnn32)cc1 (configuration not stated) | i | i | i | 22
O=C(CCn1c(=O)oc2ccccc21)N1CCOCC1 | i | i | i | i
O=C(C1CCC(=O)N(C2CC2)C1)N(CCO)Cc1ccccc1 (configuration not stated) | i | i | i | i
O=C(CC1C(=O)NCCN1CC1CCCCC1)NCc1ccc(F)cc1F (configuration not stated) | i | i | 41 | 20
Cc1ccnc(S(=O)(=O)Cc2ccc([N+](=O)[O-])cc2)n1 | i | i | i | i
COc1ccccc1C(=O)Nc1nnc(SCC(=O)NCc2ccco2)s1 | i | i | 63 | 43
COc1ccc(C(C)=O)cc1COC(=O)CCC(=O)c1cccs1 | nt | i | nt | nt
COc1ccccc1N(Cc1ccccc1)S(=O)(=O)c1cccc(C(=O)Nc2ccc(C(C)=O)cc2)c1 | i | i | 44 | 46
Cc1cc(NC(=O)c2ccc(Cl)cc2)cc(C)c1OCC(=O)N1CCOCC1 | i | i | 77 | 33
C/C(=N\Nc1ccc(S(=O)(=O)N2CCCCC2)cn1)c1cccc(Br)c1 | nt | i | nt | nt
COc1ccc(C2C(=O)c3ccccc3C2=Nc2ccc(Br)cc2)cc1 (configuration not stated) | i | i | i | i
Cc1cc(C)n2cc(COc3ccc4ccccc4c3)nc2n1 | i | i | 66.4 | 52.7
O=C(Nc1ccccc1)C1=C[C@@H](c2ccccc2)C[C@@H](OCc2ccc(CO)cc2)O1 | i | i | 81.0 | 56.9
Fc1cccc(CNc2ncnc3ccc(-c4ccccc4Cl)cc23)c1 | nt | i | nt | nt
Cc1ccccc1-c1noc(CCC(=O)NC2CCCCC2)n1 | i | i | i | i
COC(=O)c1ccc(NC(=O)CSc2nc3ccccc3c(=O)[nH]2)cc1 | i | i | i | i
O=C(NCc1ccccn1)C1CCC(=O)N1C1CCCCC1 (configuration not stated) | i | i | i | i
SMILES | NS1 function inh | SARS PLP yeast | Shiga toxin inh | Cycloheximide cs
CC(=O)c1ccc(NC(=O)C(C)Nc2ccc(Cl)cc2)cc1 (configuration not stated) | nt | i | i | i
CCOc1ccc(C(=O)NC(=S)NCc2cccnc2)cc1[N+](=O)[O-] | i | ? | i | i
COc1cccc(-c2cc(=O)c3ccccc3o2)c1N | i | nt | nt | nt
CCOc1ccccc1NCc1cc(=O)oc2cc(C)ccc12 | i | i | i | i
COc1cccc(OCC(=O)O/N=C(\N)c2ccncc2)c1 | i | i | 59.3 | 27.7
COCCCNc1nc2c(-c3cccc(C)c3)nnn2c2ccccc12 | i | i | i | i
COc1ccc2cc(C3OCCO3)c(Cl)nc2c1 | i | i | 128 | 60
CC1CCC2C(=O)N(c3ccc(C(=O)NCc4ccccc4)cc3)C(=O)C2C1 (configuration not stated) | i | i | i | i
Cc1ccc(O)c(C2=Nc3ccccc3N=C(c3ccc([N+](=O)[O-])cc3)C2)c1 | i | i | i | 25.2
CC/C(=N\NC(=O)c1c[nH]c2ccccc12)c1cccs1 | ? | i | 61 | 62
CC(C)c1ccc(N(C(=O)c2csnn2)C(C(=O)NC2CCCC2)c2ccncc2)cc1 (configuration not stated) | i | i | 66 | 30
CC(c1ccccn1)N(C)C(=O)c1ccc2nc(Cc3ccccc3F)oc2c1 (configuration not stated) | i | i | 72 | 53
CC1(C)CC(c2nc(-c3ccccc3)cs2)CCS1 (configuration not stated) | i | i | i | 16
O=C1NC(=S)N/C1=C\c1ccc(N2CCOCC2)cc1 | nt | i | i | 28.5
CC(=O)Nc1nc(-c2ccccc2)nc(C)c1C(C)=O | ? | i | i | i
CN1CCN(c2ccc(-c3ccnn3C(=O)Nc3ccccc3)cc2)CC1 | i | i | i | 41
CC(=O)Nc1ccccc1S(=O)(=O)CC1CC1(Cl)Cl (configuration not stated) | i | i | i | i
COc1cc(SC)ccc1C(=O)Nc1cc(C)c(OCC(=O)N2CCOCC2)c(C)c1 | i | i | i | i

High-throughput results (PubChem BioAssay)
